Potency and outcome data for 27 compounds are collected here from PubChem BioAssay (Tox21).

Assay [1] in a line: qHTS assay to identify small molecule antagonists of the glucocorticoid receptor (GR) signaling pathway - cell viability counter screen (AID 720693). Further: nearly all actives have a fitted effect of over 55% in size. Further: potency means the concentration at half of the fitted maximal effect.
Assay [2] can be described thus: qHTS assay for identifying genotoxic compounds that show differential cytotoxicity against isogenic chicken DT40 cell lines with known DNA damage response pathways - wild type cell line (AID 743012). Further: nearly all actives have a fitted effect of over 60% in size. Further: potency means the concentration at half of the fitted maximal effect. In a few lines: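 Wild type DT40, 300 cells/well, ~0.5 h settle at 37 C/5% CO2; compounds in DMSO added by pintool; 40 h at 37 C/5% CO2; CellTiter-Glo, 30 min RT; luminescence.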

Assay [3] can be described thus: qHTS assay for identifying genotoxic compounds that show differential cytotoxicity against isogenic chicken DT40 cell lines with known DNA damage response pathways - Rev3 mutant cell line (AID 743014). Further: nearly all actives have a fitted effect of over 55% in size. Further: potency means the concentration at half of the fitted maximal effect.
Assay [4] is described as follows: qHTS assay for identifying genotoxic compounds that show differential cytotoxicity against isogenic chicken DT40 cell lines with known DNA damage response pathways - Rad54/Ku70 mutant cell line (AID 743015). Further: nearly all actives have a fitted effect of over 60% in size. Further: potency means the concentration at half of the fitted maximal effect.
The nature of assay [5]: qHTS assay to identify small molecule antagonists of the androgen receptor (AR) signaling pathway - cell viability counter screen (AID 743033; further: nearly all actives have a fitted effect of over 45% in size).
Assay [6] addresses Androgen receptor (Homo sapiens) (UniProt P10275). The assay can be described thus: qHTS assay to identify small molecule antagonists of the androgen receptor (AR) signaling pathway (AID 743035; active means well fitted inhibition curve with a large enough effect in the signal ratio in the repeat runs, not every such curve was filed as active; the % refers to the signal ratio; further: potency means the concentration at half of the fitted maximal effect). In a few lines: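 Fluorescence from a beta-lactamase FRET substrate (LiveBLAzer B/G, 2 h, room temperature) measured inhibition of R1881-stimulated signaling in GeneBLAzer AR-UAS-bla HEK293 cells exposed to compound for 16 h at 37C.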

The target is the same in assay [7]. The assay can be described thus: qHTS assay to identify small molecule agonists of the androgen receptor (AR) signaling pathway (AID 743036; active means well fitted activation curve with a large enough effect in the signal ratio in the repeat runs, with a control signal flat, not every such curve was filed as active; the % refers to the signal ratio). In a few lines:
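Screening used 2,000 AR-bla HEK293 cells per well, treated 16 h at 37C with test compounds in DMSO alongside positive and DMSO-only controls; beta-lactamase activity was then read by LiveBLAzer B/G FRET fluorescence after 2 h at room temperature.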

The target is the same in assay [8]. Nature of the assay: qHTS assay to identify small molecule agonists of the androgen receptor (AR) signaling pathway using the MDA cell line (AID 743040; further: nearly all actives have a fitted effect of over 20% in size). In outline: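 MDA-kb2 breast carcinoma cells stably carrying an MMTV-driven luciferase reporter (AR- and GR-responsive) were seeded and held 5 h at 37C, 0% CO2, then exposed to compounds in DMSO for 16 h. Luminescence was read 30 min after ONE-Glo addition.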

Assay [9] in a line: qHTS assay to identify small molecule antagonists of the androgen receptor (AR) signaling pathway using the MDA cell line - cell viability counter screen (AID 743041; further: nearly all actives have a fitted effect of over 45% in size). In a few lines: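 MDA-kb2 AR-luc human breast carcinoma cells (MMTV-luciferase, AR/GR responsive) were treated with compounds plus R1881 agonist for 16 h at 37 °C. Viability was read as CellTiter-Fluor fluorescence in the same wells as the reporter assay.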

For assay [10], the target named is Androgen receptor (Homo sapiens) (UniProt P10275). The assay can be described thus: qHTS assay to identify small molecule antagonists of the androgen receptor (AR) signaling pathway using the MDA cell line (AID 743042; further: nearly all actives have a fitted effect of over 55% in size). In a few lines:
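MDA-kb2 cells (human breast carcinoma, stably carrying an MMTV-luciferase reporter responsive to AR and GR) were plated at 3,000 cells/well and preincubated 5 hr at 37C, then given compound plus R1881 agonist for 16 h. ONE-Glo luminescence was read.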

The structures appear in SMILES notation. Results filed as inconclusive are left out. Activity calls are given as the source filed them. Unless noted, the call rests on the fitted dose curve; in most records, active means well fitted curve in the direction sought with a large enough effect in the repeat runs; inconclusive means weak or mixed curves; inactive means no such curve, though single readings can be large; an effect the other way counts as inactive or inconclusive.

Sequence of Androgen receptor (Homo sapiens) (P10275 whole entry, looked up): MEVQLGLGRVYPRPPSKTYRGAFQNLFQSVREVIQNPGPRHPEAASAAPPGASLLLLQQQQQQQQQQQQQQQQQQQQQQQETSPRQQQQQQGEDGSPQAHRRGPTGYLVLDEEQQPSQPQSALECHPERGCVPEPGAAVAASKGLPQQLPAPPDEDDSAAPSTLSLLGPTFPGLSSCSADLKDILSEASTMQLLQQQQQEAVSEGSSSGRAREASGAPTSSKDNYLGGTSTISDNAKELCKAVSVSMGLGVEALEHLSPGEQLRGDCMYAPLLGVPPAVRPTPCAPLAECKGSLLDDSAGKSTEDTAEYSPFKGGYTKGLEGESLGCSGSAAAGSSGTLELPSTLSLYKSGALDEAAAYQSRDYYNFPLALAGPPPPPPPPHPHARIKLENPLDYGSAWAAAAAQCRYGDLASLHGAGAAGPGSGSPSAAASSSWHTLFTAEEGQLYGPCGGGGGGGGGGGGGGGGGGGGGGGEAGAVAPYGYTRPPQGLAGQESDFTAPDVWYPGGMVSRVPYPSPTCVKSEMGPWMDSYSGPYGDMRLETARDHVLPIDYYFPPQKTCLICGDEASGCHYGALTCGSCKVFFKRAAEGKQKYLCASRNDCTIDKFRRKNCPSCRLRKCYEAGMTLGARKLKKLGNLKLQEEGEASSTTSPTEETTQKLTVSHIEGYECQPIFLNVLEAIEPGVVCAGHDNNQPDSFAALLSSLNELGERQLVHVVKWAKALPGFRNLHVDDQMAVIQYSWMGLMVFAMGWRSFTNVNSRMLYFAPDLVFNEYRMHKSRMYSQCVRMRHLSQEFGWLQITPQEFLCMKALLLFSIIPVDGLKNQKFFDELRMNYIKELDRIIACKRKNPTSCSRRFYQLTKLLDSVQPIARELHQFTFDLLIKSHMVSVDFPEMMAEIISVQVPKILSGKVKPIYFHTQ

In the case of `CCOc1ccccc1O`, the Potency entry in [1], in assay [2], in assay [3], in [4] and in [5] was “inactive” in each case.

In the case of `O=C(O)c1ccncc1`, the Potency entry in assay [1], in assay [2], in assay [3], in assay [4], in [5] and in [6] was “inactive” in each case. For the same compound, the Potency entry in assay [9] and in assay [10] was “inactive” each time. For the same compound, the result in assay [7] and in assay [8] was inactive.

With `C[C@H]1C[C@H]2[C@@H]3CCC4=CC(=O)C=C[C@]4(C)[C@@]3(F)[C@@H](O)C[C@]2(C)[C@@]1(O)C(=O)COP(=O)(O)O`, the Potency result in assay [1], in [2], in assay [3], in assay [4], in assay [5] and in assay [9] was “inactive” throughout.

For `CCOc1ccc(NC(C)=O)cc1N`, the Potency result in assay [1], in assay [2], in assay [3], in assay [4], in assay [5] and in assay [9] was “inactive” each time. Besides, the Potency result in assay [10] was “inactive”. The result in assay [7] and in assay [8] was inactive.

With `CCCCCCCCCCCCN1CCOCC1`, the Potency entry in assay [1], in [5] and in [9] was “inactive” in each case. Moreover, the Potency is 27.3 µM (active) in assay [2], 8.63 µM (active) in assay [3] and 19.3 µM (active) in assay [4].

With `CCC[Si](OC)(OC)OC`, the Potency result in [1], in assay [2], in assay [3], in [4], in assay [5] and in assay [9] was “inactive” throughout. For the same compound, the Potency entry in [10] is “inactive”. Besides, the compound was classed as inactive in assay [7] and in assay [8].

Consider `CC(C)(C)N`, for which the Potency result in [1], in assay [2], in [3], in [4], in assay [5] and in [9] was “inactive” in each case.

`CCOc1ccc2c(c1)C(C)CC(C)(C)N2` (configuration not stated): the Potency result in [1], in assay [5], in [9] and in assay [10] was “inactive” each time. Further, the results for the Potency in [2], in assay [3] and in [4] were 27.3 µM (active), 54.5 µM (active) and 48.6 µM (active), respectively. Also, the compound was called inactive in assay [7] and in assay [8].

Regarding `Cc1c(Cl)cccc1[N+](=O)[O-]`, the Potency entry in [1], in [2], in assay [3], in assay [4], in assay [5] and in assay [9] was “inactive” each time.

With `Clc1cccc(C(c2ccc3nc[nH]c3c2)n2ccnc2)c1` (configuration not stated), the Potency result in assay [1], in assay [5] and in assay [9] was “inactive” each time. Moreover, the values for the Potency in assay [2], in assay [3] and in assay [4] were 21.1 µM (active), 26.6 µM (active) and 26.6 µM (active), respectively. Besides, in [8], the outcome was inactive.

Regarding `Cc1ccc(NC(=O)c2ccc(CN3CCN(C)CC3)cc2)cc1Nc1nccc(-c2cccnc2)n1`, the Potency result in assay [1], in assay [5] and in assay [9] was “inactive” in each case. In addition, the Potency in [2] was 15 µM (active); in assay [3] it was 11.9 µM (active); in assay [4], 13.3 µM (active). Further, the outcome in [8] was inactive.

Regarding `NC(=O)c1ccccc1C(N)=O`, the Potency result in assay [1], in [2], in assay [3], in assay [4], in assay [5] and in assay [6] was “inactive” in each case. Besides, the Potency entry in assay [9] and in [10] was “inactive” each time. Also, the outcome in assay [8] was inactive.

As to `CCCCCCCCCCCCSC#N`, the Potency result in assay [1], in assay [2], in assay [3], in assay [4], in assay [5] and in assay [9] was “inactive” in each case.

As to `CC1(COc2ccc(CC3SC(=O)NC3=O)cc2)CCCCC1` (configuration not stated), the Potency in assay [1] is 23.9 µM (active); in [2], 10.6 µM (active); in [3], 23.7 µM (active); in assay [4] it was 11.9 µM (active). The Potency entry in assay [5] is “inactive”.

In the case of `CCc1ccc(C(=O)C(C)CN2CCCCC2)cc1` (configuration not stated), the Potency result in assay [1] and in [5] was “inactive” each time. Also, the Potency was 11.9 µM (active) in assay [2], 11.9 µM (active) in assay [3] and 16.8 µM (active) in [4].

`O=C(Nc1ccccc1)c1cc([N+](=O)[O-])ccc1Cl`: the Potency entry in assay [1], in [5], in [9] and in assay [10] was “inactive” each time. The Potency in assay [2] was 68.6 µM (active); in assay [3], 68.6 µM (active); in assay [4], 68.6 µM (active); in assay [6], 24.5 µM (active). The compound was classed as inactive in assay [7] and in assay [8].

As to `FC(F)(Cl)C(F)(Cl)Cl`, the Potency entry in assay [1], in assay [2], in [3], in assay [4], in assay [5] and in assay [6] was “inactive” each time. Further, the Potency entry in assay [9] and in [10] was “inactive” in each case. For the same compound, the compound was called inactive in assay [7] and in assay [8].

As to `CC(O)CN` (configuration not stated), the Potency result in [1], in assay [2], in assay [3], in assay [4], in [5] and in assay [9] was “inactive” in each case.

With `COc1ccc(/C=C/S(=O)(=O)NC(=O)c2ccc(C)cc2Cl)cc1`, the Potency result in assay [1], in assay [2], in assay [3], in assay [4], in assay [5] and in assay [9] was “inactive” in each case.

Take `CC(C(=O)O)c1ccc(/C=C2\CCCCC2=O)cc1` (configuration not stated): the Potency entry in assay [1], in [2], in assay [3], in [4], in assay [5] and in assay [9] was “inactive” throughout.

For `Cc1nc2sccn2c(=O)c1CCN1CCC(=C(c2ccc(F)cc2)c2ccc(F)cc2)CC1`, the Potency entry in [1] is “inactive”. Besides, the results for the Potency in assay [2], in assay [3] and in assay [4] were 7.5 µM (active), 13.3 µM (active) and 13.3 µM (active), respectively.

Take `CC(C)CCCCCCCOC(=O)c1ccc(C(=O)OCCCCCCCC(C)C)c(C(=O)OCCCCCCCC(C)C)c1`: the Potency entry in assay [1], in assay [2], in assay [3], in assay [4], in assay [5] and in assay [9] was “inactive” each time.

On to `O=C(O)c1cccnc1Nc1cccc(C(F)(F)F)c1`, for which the Potency result in [1], in assay [2], in [3], in assay [4], in assay [5] and in assay [9] was “inactive” throughout.

Take `CCCc1nc(C)c2c(=O)[nH]c(-c3cc(S(=O)(=O)N4CCN(CC)CC4)ccc3OCC)nn12`: the Potency entry in assay [1], in assay [2], in [3], in [4], in assay [5] and in assay [6] was “inactive” in each case. Further, the Potency entry in [9] and in [10] was “inactive” throughout.

`CCCCCCOC(=O)c1ccccc1`: in assay [1], the Potency entry is “inactive”. The Potency was 68.6 µM (active) in assay [2], 61.1 µM (active) in [3] and 61.1 µM (active) in [4].

Turning to `CC(=O)Nc1ccn(C2COC(COC(=O)c3ccccc3)O2)c(=O)n1` (configuration not stated), the Potency result in assay [1], in assay [5] and in assay [9] was “inactive” in each case. For the same compound, the Potency in assay [2] is 9.44 µM (active); in [3] it was 13.3 µM (active); in assay [4], 11.9 µM (active).

As for `O=C(O)c1ccc(O)c(O)c1`, the Potency entry in [1], in assay [2], in assay [3], in [4], in [5] and in assay [6] was “inactive” each time. Moreover, the Potency entry in assay [9] and in [10] was “inactive” each time. Besides, the compound was classed as inactive in assay [7] and in assay [8].
